Screens deposited in PubChem by National Center for Advancing Translational Sciences (NCATS).
KB-3-1 cytotox = KB-3-1 parental cell cytotoxicity; 400,000 tested, 1.4% active; KB-3-1 viability, CellTiter-Glo ATP luminescence, 72 h; Potency, µM (series often up to 46.1 µM), usual class: cytotoxic; AID 1347075; further: nearly all actives have a fitted effect of over 60% in size
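Multi-concentration cytotoxicity screen in KB-3-1 cells grown in DMEM lacking phenol red with 10% FBS. After 72 h at 37 °C with compound, ATP-dependent luminescence was recorded.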
HT1080 IDH1KD tx = kills HT-1080 cells with IDH1 knockdown | HT-1080 IDH1 knockdown viability, ATP luminescence, 48 h | Potency, µM (highest dose often 46.1 µM), for inactives: at the highest dose activity, negative = toxicity, usual class: cytotoxic | 360,000 tested, 2% active | AID 686971;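 further: 0% = DMSO wells and -100% = cell-free medium wells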
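Viability of IDH1-knockdown HT-1080 fibrosarcoma cells was assessed by CellTiter-Glo after 48 h at 37 °C with titrated compound; concentration-effect curves were classified by fit quality and response size.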
TDP1 cell noCPT = qHTS for Inhibitors of human tyrosyl-DNA phosphodiesterase 1 (TDP1): qHTS in cells in absence of CPT; DT40 Tdp1-/- hTDP1 cells, no CPT, ATP luminescence, 48 h; Potency, µM (top dose mostly 46.2 µM), for the others: at the highest dose activity change, negative = growth inhibition, most hits filed as inhibitors; 420,000 tested, 15% active; AID 686978, 2013; further: nearly all actives have a fitted effect of over 55% in size
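DT40 Tdp1-/-;hTDP1 cells, no CPT (DMSO vehicle only), 400 cells/well; compounds pin-transferred; ≥48 hr, 37 °C; CellTiter-Glo 30 min RT dark, luminescence read.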
KB-V1 MDR tox = kills drug-selected multidrug resistant KB-V1 cells; 400,000 tested, 3.4% active; KB-V1 MDR cells viability, CellTiter-Glo, 72 h; Potency, µM (series often up to 46.1 µM), actives largely listed as cytotoxic; further: nearly all actives have a fitted effect of over 60% in size
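qHTS viability screen in drug-selected KB-V1 MDR cells: 72 h compound treatment at 37 degrees C, ATP luminescence end point.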
TDP1 cell CPT = DT40-hTDP1 cell growth loss with CPT; chicken DT40 Tdp1-/-;hTDP1 cells + 20 nM CPT, ATP luminescence, 48 h; Potency, µM (highest dose often 46.2 µM), inactives show at the highest dose activity change, negative = growth inhibition, actives largely listed as inhibitors; 420,000 tested, 12% active; AID 686979; further: nearly all actives have a fitted effect of over 55% in size
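Chicken DT40 Tdp1-/- cells complemented with human TDP1, 400 cells/well, exposed to compounds plus 20 nM camptothecin for at least 48 h at 37 C; viability read as ATP content by CellTiter-Glo luminescence.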
HT1080-NT tox = kills 2HG-producing HT-1080-NT fibrosarcoma cells; HT-1080-NT fibrosarcoma viability, CellTiter-Glo ATP luminescence, 48 h; Potency, µM (doses to about 46.1 µM), without a hit: top-dose activity, negative = less viability, actives largely listed as cytotoxic; 360,000 tested, 1.6% active; AID 686970;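 further: NT is the 2HG producing partner of a matched IDH1 knockdown line; 0% = DMSO-treated cells and -100% = media-only wells without cells; nearly all actives have a fitted effect of over 55% in size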
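Fibrosarcoma NT cells, 750 per well in 5% FBS RPMI, were exposed to compound for 48 hours. Viability: CellTiter-Glo luminescence.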
* = called active by the depositor; i = inactive; ? = inconclusive; / = no result shown; [ ] = another dose, or the depositor's remark. A selection: hits, their analogues and other compounds. The true share with any hit is near 19%. The call rests on the fitted dose curve; in most records, active means well fitted curve in the direction sought with a large enough effect; inconclusive means small, poorly fitted or top-dose-only effect, or another doubt; inactive means no such curve, though single readings can be large; an effect the other way counts as inactive or inconclusive. Unless noted, on the % scale 0 is the no-effect control and ±100 the full control effect; potency means the concentration at half of the fitted maximal effect.

SMILES | KB-3-1 cytotox | HT1080 IDH1KD tx | TDP1 cell noCPT | KB-V1 MDR tox | TDP1 cell CPT | HT1080-NT tox
COc1ccc(C2/C=C\CN(C(=O)OCC3c4ccccc4-c4ccccc43)CC(=O)N2Cc2cccc(F)c2)cc1 (configuration not stated) | i | -16.5% | 23.1µM* | i | ? | -7.4%
CN1CCN(C(=O)/C=C/c2ccc(Cl)c(Cl)c2)CC1 | i | -0.9% | -0.6% | i | -28.1% | -10.2%
CCOC(=O)c1cc2c(C)n(-c3ccc(N(C)C)cc3)c(C)c2cc(C(=O)OCC)c1=O | i | 4.3% | ? | ? | ? | -2.7%
N#Cc1ccsc1NC(=O)c1ccc(Cl)c([N+](=O)[O-])c1 | i | -25.5% | 2.31µM* | ? | 2.91µM* | -11.5%
Cc1ccc(C(=O)N2CCSCC2)cc1 | i | -10.0% | 1.0% | i | -12.0% | 6.0%[9.24 µM]
O=[N+]([O-])c1ccc(O)c(Nc2ncnc3ccccc23)c1 | i | -2.7% | 0.8% | i | -8.1% | 3.9%
Cc1cc(NC(=O)c2cncc(Br)c2)ccc1NC(=O)c1cc2ccccc2o1 | ? | -14.4% | 8.2µM* | ? | 13µM* | -6.1%
Cn1c(=O)[nH]c2cc(-c3noc(-c4cccc(Cl)c4)n3)ccc21 | i | / | 8.7% | i | 4.8% | /
CCCNC(=O)CN1C(=O)c2ccccc2Sc2ncccc21 | i | 9.7% | -12.0% | i | 3.9% | 0.5%
CCN(CC)C(=S)SCC(=O)Nc1cccc(C(F)(F)F)c1 | i | -14.6% | ? | i | -10.6% | 1.4%
O=C(NCc1cccs1)c1ccccc1[N+](=O)[O-] | i | 3.5% | 4.3% | i | 5.3% | 13.7%
CCc1cc(OCCOCCN(C)C)ccc1Cl | i | -6.9% | ? | i | ? | -7.3%
Cc1ccccc1C(=O)Nc1ccc2nc(SCCOc3ccccc3)sc2c1 | i | / | ? | i | ? | /
CCc1ccc(C(=O)CC2(O)C(=O)N(Cc3ccc(C)cc3)c3ccccc32)cc1 (configuration not stated) | / | / | 2.59µM* | / | 4.61µM* | /
CN(C)CCn1c(=N)n(CC(O)c2ccc(Cl)c(Cl)c2)c2ccccc21 (configuration not stated) | ? | ? | 23.1µM* | i | 23.1µM* | 23.1µM*
COc1cc(/C=C/C(=O)Nc2ccc(OC)c(S(=O)(=O)N3CCOCC3)c2)ccc1OC(F)F | ? | ? | 16.4µM* | ? | 18.4µM* | -12.9%
Cc1ccc(S(=O)(=O)n2nc(C)c(S(=O)(=O)N3CCC(C)CC3)c2C)cc1 | i | / | 3.9% | i | -19.0% | /
COc1ccc(N2CCN(C(=O)COC(=O)CCc3ccccc3)CC2)cc1 | i | 11.4% | -5.2% | i | 1.9% | -8.6%
O=C(COCc1nc2ccccc2c(=O)[nH]1)NCC1CCCCC1 | i | -29.7% | ? | i | -17.8% | -5.2%
COc1ccc(-c2nc3cnc(N(C)C)nc3n(C[C@H]3CCCO3)c2=O)cc1 | / | / | 22.7% | / | 2.6% | /
COc1ccc(-c2nc3cc(C(C)C)ccc3o2)cc1NC(=O)c1ccccc1[N+](=O)[O-] | ? | / | 10.3µM* | i | 8.2µM* | /
Nc1c(NCc2ccccc2)c(=O)[nH]c(=O)n1Cc1ccccc1 | i | -0.8% | 18.4µM* | i | ? | -4.9%
O=C(NCc1ccc2c(c1)CCN2C(=O)c1ccc(F)cc1)c1cc2ccccc2[nH]1 | i | / | ? | i | 16.4µM* | /
Cc1ccc(C(=O)N/C(=C\c2ccc(-c3ccc([N+](=O)[O-])cc3)o2)C(=O)NC2CCS(=O)(=O)C2)cc1 (configuration not stated) | i | -11.5% | ? | i | 20.6µM* | -1.4%
CCCn1c(C(C)Nc2nc(C)cs2)nc2cc(Cl)c(Cl)cc21 (configuration not stated) | i | -10.8% | ? | i | ? | -5.4%
SMILES | KB-3-1 cytotox | HT1080 IDH1KD tx | TDP1 cell noCPT | KB-V1 MDR tox | TDP1 cell CPT | HT1080-NT tox
CN(C)/C=C\C(=C/C(=O)C(F)(F)F)Nc1ccccc1Oc1ccccc1 | ? | -26.9% | 18.4µM* | i | ? | -12.1%
COc1cc(OC)cc(-c2nnc(NC(=O)CCS(=O)(=O)c3ccccc3)o2)c1 | i | -7.0% | 16.4µM* | i | ? | -5.9%
CCCCCC(=O)N1C[C@@H](O)[C@H](n2cc(-c3ccc(F)cc3)nn2)C[C@@H]1c1ccc(Cl)cc1 | ? | ? | 14.6µM* | ? | 16.4µM* | -24.1%
O=C(CSc1nc2ccccc2c(=O)n1-c1ccccc1)N1CCc2ccccc2C1 | i | -26.2% | 16.4µM* | ? | 25.9µM* | -9.9%
O=C(Nc1ccc(Cl)c(Cl)c1)N[C@@H]1CC[C@@H](CCn2cc(C3CCCCC3)nn2)O[C@@H]1CO | ? | 23.1µM* | 20.6µM* | i | ? | 20.6µM*
COC(=O)c1sccc1NC(=O)Cc1ccc(Br)cc1 | i | 0.1% | -24.8% | ? | -19.4% | -1.1%
CCN(CC)CCCNC(=O)CSc1c2c(nc3cc(Cl)ccc13)CCCC2 | i | 23.1µM* | 5.8µM* | i | 8.2µM* | 23.1µM*
COc1cc(/C=C2\SC(N3CCC(C)CC3)=NC2=O)ccc1O | i | -11.8% | ? | i | -23.4% | 1.1%
OC(CN1CCCCC1)c1ccc(Br)cc1 (configuration not stated) | i | -3.9% | -7.6% | i | -18.1% | -0.8%
O=C(c1cc2ccccc2oc1=O)N1CCCN(C(=O)c2cc3ccccc3oc2=O)CC1 | i | 15.6% | 8.1% | i | 0.4% | 6.2%
CC(Nc1nc(-c2cccnc2)nc2ccccc12)c1ccccc1 (configuration not stated) | i | -16.5% | ? | i | ? | -19.9%
Cc1cccc(OCCNc2cc(N3CCN(CCO)CC3)ccc2[N+](=O)[O-])c1 | i | -9.1% | 20.6µM* | 18.4µM* | ? | -3.9%
CNC(=O)c1c(NC(=O)c2ccc(N3C(=O)CCC3=O)cc2)sc2c1CCC(C)C2 (configuration not stated) | i | 14.3% | -19.5% | i | -23.3% | 11.4%
CCCCCCn1c(O)c(/C=C2\C=NN=C2c2ccccc2)sc1=S | i | ? | 23.1µM* | ? | ? | -13.2%
CN1CCCC2(CCN(C(=O)c3cccc(F)c3)CC2)C1 | / | / | 4.3% | / | 6.2% | /
